In PubChem BioAssay (Tox21) one finds Potency and outcome data, which are given here for 8 compounds.

Results filed as inconclusive are left out. The source made the active and inactive calls. Unless noted, calls come from the whole dose curve; as a rule, active = well fitted curve in the direction sought with a large enough effect in the repeat runs; inconclusive = weak or mixed curves; inactive = no such curve, though single readings can be large; an effect the other way counts as inactive or inconclusive.

Experiment [1] can be described thus: qHTS assay for small molecule agonists of the p53 signaling pathway (AID 651631; calls by dose curve; note: nearly all actives have a fitted effect of over 15% in size). In short, it runs like this:
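Read-out is beta-lactamase FRET fluorescence measured 2 h after substrate addition at room temperature, in HCT-116 cells with a p53 response element-driven reporter exposed to compounds for 16 h at 37 °C.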
(qHTS replaces the single test concentration by a dilution series.)

Experiment [2] in a line: qHTS assay for small molecules that induce genotoxicity in human embryonic kidney cells expressing luciferase-tagged ATAD5 (AID 651632). Note: nearly all actives have a fitted effect of over 15% in size. The gist of the method: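 Genotoxicity read-out via ATAD5-luciferase: HEK293T cells, 16 hr compound incubation at 37C, Amplite detection.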
Experiment [3] is described as follows: qHTS assay for small molecule agonists of the p53 signaling pathway - cell viability (AID 651633; calls by dose curve;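 note: p53RE-bla HCT reporter cells with a stable beta-lactamase p53 reporter; nearly all actives have a fitted effect of over 30% in size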). The gist of the method: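 Viability counter-read: CellTiter-Glo luminescence (30 min, room temperature) in the same p53RE-bla plates. These plates had been exposed to compounds for 16 h at 37 C.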
Experiment [4] in a line: qHTS assay for small molecules that induce genotoxicity in human embryonic kidney cells expressing luciferase-tagged ATAD5 - cell viability (AID 651634; calls by dose curve; note: nearly all actives have a fitted effect of over 25% in size). The gist of the method: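 Live-cell protease activity (CellTiter-Fluor, fluorescence) indicates viability. HEK293T cells with luciferase-tagged ATAD5; 15.5 hr compound treatment at 37C.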
A short description of experiment [5]: qHTS assay for small molecule disruptors of the mitochondrial membrane potential - cell viability (AID 720634; calls by dose curve;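 note: human HepG2 liver cancer cells; nearly all actives have a fitted effect of over 20% in size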). In short, it runs like this: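 Human hepatoma HepG2 cells were treated for 1 hr with test chemicals, then given m-MPI dye and CellTiter-Glo. Cell viability reflects luminescence proportional to cellular ATP.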
Experiment [6] can be described thus: qHTS assay to test for compound auto fluorescence at 590 nm (red) in HepG2 cells (AID 720674). In short, it runs like this:
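1 hr compound incubation on HepG2 cells, 37 C, 5% CO2; plate read ex 540 nm / em 590 nm; intensities reported as Rose Bengal sodium equivalents.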

Experiment [7] is described as follows: qHTS assay to test for compound auto fluorescence at 535 nm (green) in HepG2 cells (AID 720675).
Experiment [8] in a line: qHTS assay to test for compound auto fluorescence at 460 nm (blue) in HEK293 cells (AID 720678). The gist of the method: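 Triamterene serves as the blue fluorophore standard. Compound signal at 405/460 nm is read in HEK293 wells (2,000 cells, 10% dialyzed FBS) after overnight treatment at 37C.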
Experiment [9] is described as follows: qHTS assay to test for compound auto fluorescence at 590 nm (red) in HEK293 cells (AID 720679). In short, it runs like this: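 We plated HEK293 cells in 10% dialyzed FBS medium, let them adhere for 4-5 hr, then added 23 nL compound. Overnight at 37C and 5% CO2 preceded fluorescence measurement at 540/590nm.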
Experiment [10] is described as follows: qHTS assay to test for compound auto fluorescence at 535 nm (green) in HEK293 cells (AID 720680).
Experiment [11] in a line: qHTS assay to test for compound auto fluorescence at 460 nm (blue) in HEK293 cell free culture (AID 720681). In short, it runs like this:
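Blue fluorescence (Ex 405/Em 460 nm, triamterene-equivalent) was read immediately after pin transfer of compound or DMSO into medium (DMEM, 10% FBS) without cells.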

Experiment [12] in a line: qHTS assay to test for compound auto fluorescence at 535 nm (green) in HEK293 cell free culture (AID 720682). The gist of the method: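 Fluorescein serves as the green reference fluorophore; each compound's intrinsic emission at 535 nm (excitation 485 nm) is reported as an equivalent amount of that dye, measured in serum-containing DMEM without cells.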
The nature of experiment [13]: qHTS assay to test for compound auto fluorescence at 590 nm (red) in HEK293 cell free culture (AID 720683). The gist of the method: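 Red-channel autofluorescence of compounds in culture medium (DMEM, 10% FBS), no cells, measured at 540/590 nm. Rose Bengal sodium is the reference fluorophore for equivalence.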
Experiment [14] in a line: qHTS assay to test for compound auto fluorescence at 590 nm (red) in HepG2 cell free culture (AID 720684). The gist of the method: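 Steps: dispense MEM/10% FBS medium, no cells; pin compound or DMSO vehicle; read red channel, Ex/Em 540/590 nm. Output given as Rose Bengal sodium equivalents.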
A short description of experiment [15]: qHTS assay to test for compound auto fluorescence at 460 nm (blue) in HepG2 cells (AID 720687). In short, it runs like this: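 Blue-channel autofluorescence (Ex/Em 405/460 nm, triamterene-equivalent) was measured after 1 hr compound exposure at 37 C, 5% CO2. Cells were HepG2, plated overnight at 37 C in MEM plus 10% FBS.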
Experiment [16] can be described thus: qHTS assay to test for compound auto fluorescence at 460 nm (blue) in HepG2 cell free culture (AID 720685). In short, it runs like this:
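Compound (23 nL) or DMSO pinned into cell-free MEM with 10% FBS; blue fluorescence read at 405/460 nm excitation/emission, expressed as auto-fluorescence equivalency to triamterene.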

Experiment [17] addresses Glucocorticoid receptor (Homo sapiens) (UniProt P04150). In words: qHTS assay to identify small molecule agonists of the glucocorticoid receptor (GR) signaling pathway (AID 720691; active = well fitted activation curve with a large enough effect in the signal ratio in the repeat runs, not every such curve was filed as active; the % refers to the signal ratio). Particulars: GR-bla HeLa, beta-lactamase reporter ratio, 18 h; activation: at 62.4 µM (top of the series). In short, it runs like this:
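Beta-lactamase reporter activity, read as fluorescence intensity, was measured in GR-bla HeLa cells exposed to compounds for 18 h at 37 C and then loaded with LiveBLAzer B/G FRET substrate for 2 h at room temperature.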

Experiment [18] shares this target. In words: qHTS assay to identify small molecule antagonists of the glucocorticoid receptor (GR) signaling pathway (AID 720692; active = well fitted inhibition curve with a large enough effect in the signal ratio in the repeat runs, not every such curve was filed as active; the % refers to the signal ratio). In short, it runs like this:
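Fluorescence from cleaved LiveBLAzer B/G FRET substrate reports GRE-driven beta-lactamase in HeLa cells; compounds are tested against 5 nM dexamethasone (final) over 18 h at 37 C, substrate incubation 2 h at room temperature.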

Experiment [19] is described as follows: qHTS assay for small molecule disruptors of the mitochondrial membrane potential (AID 720635). Note: potency is the fitted concentration of half-maximal effect. In short, it runs like this:
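Mitochondrial membrane potential tracked with Mito-MPS dye, red aggregates (ex 540/em 590 nm) against green monomers (ex 490/em 535 nm). Compound treatment 1 hr at 37C, dye 30 min in HepG2.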

The nature of experiment [20]: qHTS assay to test for compound auto fluorescence at 535 nm (green) in HepG2 cell free culture (AID 720686).

Glucocorticoid receptor (Homo sapiens), sequence (P04150 whole entry, looked up): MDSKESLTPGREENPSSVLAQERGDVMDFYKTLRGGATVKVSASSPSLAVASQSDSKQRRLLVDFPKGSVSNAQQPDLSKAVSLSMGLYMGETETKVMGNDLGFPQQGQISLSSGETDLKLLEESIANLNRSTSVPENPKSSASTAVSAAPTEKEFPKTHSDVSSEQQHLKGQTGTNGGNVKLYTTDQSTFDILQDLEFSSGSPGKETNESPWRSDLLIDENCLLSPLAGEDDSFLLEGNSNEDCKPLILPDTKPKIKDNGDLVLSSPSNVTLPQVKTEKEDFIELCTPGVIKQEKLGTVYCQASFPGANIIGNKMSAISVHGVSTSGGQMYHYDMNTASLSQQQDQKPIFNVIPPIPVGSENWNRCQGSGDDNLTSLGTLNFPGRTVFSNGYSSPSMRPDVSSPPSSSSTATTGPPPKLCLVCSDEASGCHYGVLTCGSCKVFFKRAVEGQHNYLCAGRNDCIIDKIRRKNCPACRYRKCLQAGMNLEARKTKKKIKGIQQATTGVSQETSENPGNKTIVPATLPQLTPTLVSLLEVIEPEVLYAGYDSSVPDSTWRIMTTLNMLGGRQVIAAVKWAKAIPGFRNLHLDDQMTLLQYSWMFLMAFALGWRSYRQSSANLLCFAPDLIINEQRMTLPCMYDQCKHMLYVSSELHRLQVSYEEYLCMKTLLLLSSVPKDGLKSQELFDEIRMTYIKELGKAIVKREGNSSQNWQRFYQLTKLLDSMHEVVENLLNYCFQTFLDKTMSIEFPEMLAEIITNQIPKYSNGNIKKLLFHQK

In the case of `C=CCOC(=O)c1ccccc1C(=O)OCC=C`, the Potency result in [1], in [3], in experiment [4] and in [5] was “inactive” throughout. Further, the compound was called inactive in experiment [2], in [6], in experiment [7], in experiment [8], in [9] and in [10]. The outcome in [11], in [12], in experiment [13], in [14] and in experiment [15] was inactive.

With `Cc1cccc(O)c1`, the Potency entry in experiment [1], in experiment [3], in [4], in experiment [5], in experiment [17] and in experiment [18] was “inactive” throughout. In addition, the compound was classed as inactive in [2], in experiment [6], in [7], in experiment [8], in [9] and in experiment [10]. Moreover, the result in experiment [11], in [12], in [13], in experiment [14] and in experiment [16] was inactive.

With `O=C(CC(C(=O)OC1CCCCC1)S(=O)(=O)O)OC1CCCCC1` (stereo not drawn), the Potency entry in experiment [1], in [3], in experiment [4], in experiment [5], in experiment [17] and in [18] was “inactive” throughout. Further, the compound was called inactive in experiment [2], in [6], in [7], in [8], in [9] and in [10]. In addition, the result in [11], in [12], in [13], in experiment [14], in experiment [16] and in [15] was inactive.

Consider `C=C(C)C(=O)OCCOCCOCCOC(=O)C(=C)C`, for which the Potency result in experiment [1], in experiment [3], in experiment [4], in experiment [5], in experiment [19] and in [17] was “inactive” throughout. For the same compound, the Potency entry in experiment [18] was “inactive”. The outcome in experiment [2], in [6], in experiment [7], in [8], in [9] and in experiment [10] was inactive. Besides, the result in [11], in [12], in experiment [13], in experiment [14], in experiment [16] and in experiment [15] was inactive.

Turning to `O=c1[nH]nnc2ccccc12`, the Potency entry in experiment [1], in experiment [3], in experiment [4], in [5] and in experiment [19] was “inactive” throughout. The call in experiment [2], in [6], in [7], in experiment [8], in experiment [9] and in [10] was inactive. Also, the compound was classed as inactive in experiment [11], in experiment [12], in experiment [13], in experiment [14] and in [20].

For the compound `CCCCCCCCCCCCCCO`, the Potency entry in experiment [1], in experiment [3], in [4] and in experiment [5] was “inactive” throughout. The outcome in experiment [2], in [6], in experiment [7], in [8], in experiment [10] and in experiment [11] was inactive. Moreover, the compound was classed as inactive in [12], in experiment [13], in [14], in [20] and in experiment [15]. Also, in [19], the Potency was 61.1 µM (active).

Regarding `O=C(O)c1cc(=O)c2c(OCC(O)COc3cccc4oc(C(=O)O)cc(=O)c34)cccc2o1`, the Potency result in [1], in experiment [3], in experiment [4], in experiment [5] and in experiment [19] was “inactive” throughout. The compound was called inactive in [2], in experiment [6], in experiment [7], in experiment [8], in experiment [9] and in experiment [10]. Also, the compound was classed as inactive in [11], in experiment [12], in experiment [13], in experiment [14] and in [20].

On to `CCCCC(CC)COC(=O)CS` (stereo not drawn), for which the Potency result in [1], in experiment [3], in experiment [4], in experiment [5], in experiment [17] and in experiment [18] was “inactive” throughout. Moreover, the call in experiment [2], in experiment [6], in experiment [7], in experiment [8], in [10] and in [11] was inactive. The compound was classed as inactive in experiment [12], in experiment [13], in experiment [14] and in experiment [20].
